Experiment [1] has as its target POU1 (OCT1 POU domain) (human, UniProt P14859 260-458). The experiment in a line: EMSA-SELEX-seq; no BOB1; 20 mM Tris-HCl pH 7.6, 140 mM NaCl, 10% glycerol, 0.5 mM EDTA, 0.05% Triton X-100, 0.1 mg/mL BSA, 0.1 mg/mL poly(dI-dC), 5 mM DTT, room temperature, 20 min; high values mean tight binding. To be noted: protein: recombinant; dsDNA, one strand shown. Put shortly:
(§1)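 Binding preference is the percentage of sequenced 8-mers matching a motif pattern. Tagged POU-domain proteins expressed in E. coli BL21 were purified under denaturing conditions and renatured. For binding, 30 ng protein met 300 ng of a PCR-amplified double-stranded random 35-nt library, with or without 28 ng coactivator protein, in 20 μL Tris–HCl pH 7.6 binding buffer for 20 min at RT. Complex bands were cut from native 6% PAGE, eluted and PCR-amplified over four rounds, then Illumina-sequenced.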

The target of experiment [2] is T1, POU2 (OCT2 POU domain) (human, UniProt P09086 175-386).
T1 sequence: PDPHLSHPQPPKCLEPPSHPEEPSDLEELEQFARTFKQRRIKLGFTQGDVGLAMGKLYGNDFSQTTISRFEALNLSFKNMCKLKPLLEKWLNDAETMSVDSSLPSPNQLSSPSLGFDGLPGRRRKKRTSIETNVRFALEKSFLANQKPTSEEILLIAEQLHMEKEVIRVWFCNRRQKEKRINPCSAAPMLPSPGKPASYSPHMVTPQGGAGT
The description is as above. To be noted: protein: recombinant; dsDNA, one strand shown. Put shortly: as §1

Experiment [3] addresses POU1 (OCT1 POU domain);BOB1 (OBF1, OCA-B) (human;human, UniProt P14859;Q16633 260-458;1-256, |). The experiment in a line: EMSA-SELEX-seq; with BOB1 (ternary complex band); 20 mM Tris-HCl pH 7.6, 140 mM NaCl, 10% glycerol, 0.5 mM EDTA, 0.05% Triton X-100, 0.1 mg/mL BSA, 0.1 mg/mL poly(dI-dC), 5 mM DTT, room temperature, 20 min; high values mean tight binding. To be noted: protein: recombinant;recombinant; copies: 1;1; dsDNA, one strand shown. Put shortly:
as §1

Experiment [4] addresses T2, POU2 (OCT2 POU domain);BOB1 (OBF1, OCA-B) (human;human, UniProt P09086;Q16633 175-386;1-256, |).
T2 sequence 1: T1 sequence
T2 sequence 2: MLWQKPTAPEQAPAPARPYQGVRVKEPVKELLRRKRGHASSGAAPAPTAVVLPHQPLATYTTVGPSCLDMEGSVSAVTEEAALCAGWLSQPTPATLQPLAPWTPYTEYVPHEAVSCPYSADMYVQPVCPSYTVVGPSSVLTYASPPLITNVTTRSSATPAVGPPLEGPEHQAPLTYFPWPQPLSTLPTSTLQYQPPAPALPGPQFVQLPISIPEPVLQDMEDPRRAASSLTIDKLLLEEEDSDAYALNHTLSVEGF
The experiment is described as above. The conditions noted are these: protein: recombinant;recombinant; copies: 1;1; dsDNA, one strand shown. Put shortly: as §1

Chain of POU1 (OCT1 POU domain) (P14859 260-458): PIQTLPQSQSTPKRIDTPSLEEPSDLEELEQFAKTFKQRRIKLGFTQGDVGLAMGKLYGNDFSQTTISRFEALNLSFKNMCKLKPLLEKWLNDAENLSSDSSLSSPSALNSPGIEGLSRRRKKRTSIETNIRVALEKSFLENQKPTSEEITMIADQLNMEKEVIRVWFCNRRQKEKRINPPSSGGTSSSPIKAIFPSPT

As for ATCGTAAA, the binding signal in experiment [1] is 0.0553 % of ANNNNAAN 8-mers; in experiment [2], 0.0552 % of ANNNNAAN 8-mers; in experiment [3], 0.0531 % of ANNNNAAN 8-mers; in experiment [4], 0.0471 % of ANNNNAAN 8-mers.

On to AACGGAAT, for which the binding signal in experiment [1] is 0.0698 % of ANNNNAAN 8-mers; in experiment [2] it was 0.0949 % of ANNNNAAN 8-mers; in experiment [3], 0.0601 % of ANNNNAAN 8-mers; in experiment [4], 0.0627 % of ANNNNAAN 8-mers.

With AGGCTAAG, the binding signal was 0.0362 % of ANNNNAAN 8-mers in experiment [1], 0.0414 % of ANNNNAAN 8-mers in experiment [2], 0.0312 % of ANNNNAAN 8-mers in experiment [3] and 0.0446 % of ANNNNAAN 8-mers in experiment [4].

Turning to ATAGGAAT, the binding signal in experiment [1] was 0.098 % of ANNNNAAN 8-mers; in experiment [2], 0.132 % of ANNNNAAN 8-mers; in experiment [3], 0.0898 % of ANNNNAAN 8-mers; in experiment [4] it was 0.106 % of ANNNNAAN 8-mers.

Turning to AATTCAAC, the binding signal in experiment [1] was 0.069 % of ANNNNAAN 8-mers; in experiment [2], 0.0708 % of ANNNNAAN 8-mers; in experiment [3], 0.0589 % of ANNNNAAN 8-mers; in experiment [4], 0.0512 % of ANNNNAAN 8-mers.

Regarding ACATAAAC, the binding signal in experiment [1] was 0.087 % of ANNNNAAN 8-mers; in experiment [2], 0.106 % of ANNNNAAN 8-mers; in experiment [3] it was 0.0652 % of ANNNNAAN 8-mers; in experiment [4], 0.0751 % of ANNNNAAN 8-mers.

On to ACCTGAAG, for which the binding signal is 0.0137 % of ANNNNAAN 8-mers in experiment [1], 0.0161 % of ANNNNAAN 8-mers in experiment [2], 0.0164 % of ANNNNAAN 8-mers in experiment [3] and 0.0206 % of ANNNNAAN 8-mers in experiment [4].

As for AGAGCAAT, the binding signal was 0.0355 % of ANNNNAAN 8-mers in experiment [1], 0.0443 % of ANNNNAAN 8-mers in experiment [2], 0.0332 % of ANNNNAAN 8-mers in experiment [3] and 0.0363 % of ANNNNAAN 8-mers in experiment [4].

With AAAGTAAG, the binding signal in experiment [1] was 0.0641 % of ANNNNAAN 8-mers; in experiment [2], 0.0685 % of ANNNNAAN 8-mers; in experiment [3] it was 0.0851 % of ANNNNAAN 8-mers; in experiment [4], 0.0834 % of ANNNNAAN 8-mers.

Regarding ACTACAAC, the binding signal in experiment [1] was 0.0122 % of ANNNNAAN 8-mers; in experiment [2], 0.0196 % of ANNNNAAN 8-mers; in experiment [3] it was 0.0164 % of ANNNNAAN 8-mers; in experiment [4] it was 0.0173 % of ANNNNAAN 8-mers.

For the sequence AGATTAAC, the binding signal in experiment [1] is 0.0885 % of ANNNNAAN 8-mers; in experiment [2], 0.0863 % of ANNNNAAN 8-mers; in experiment [3] it was 0.0414 % of ANNNNAAN 8-mers; in experiment [4] it was 0.0495 % of ANNNNAAN 8-mers.

AAAGGAAG: the binding signal in experiment [1] was 0.0561 % of ANNNNAAN 8-mers; in experiment [2], 0.061 % of ANNNNAAN 8-mers; in experiment [3], 0.0675 % of ANNNNAAN 8-mers; in experiment [4], 0.0702 % of ANNNNAAN 8-mers.

Consider ACTCCAAT, for which the binding signal is 0.0294 % of ANNNNAAN 8-mers in experiment [1], 0.0219 % of ANNNNAAN 8-mers in experiment [2], 0.0242 % of ANNNNAAN 8-mers in experiment [3] and 0.0231 % of ANNNNAAN 8-mers in experiment [4].

Turning to ACAGTAAA, the binding signal in experiment [1] was 0.0481 % of ANNNNAAN 8-mers; in experiment [2], 0.0414 % of ANNNNAAN 8-mers; in experiment [3], 0.0531 % of ANNNNAAN 8-mers; in experiment [4], 0.0338 % of ANNNNAAN 8-mers.

Turning to AGATAAAC, the binding signal was 0.04 % of ANNNNAAN 8-mers in experiment [1], 0.0506 % of ANNNNAAN 8-mers in experiment [2], 0.0519 % of ANNNNAAN 8-mers in experiment [3] and 0.0487 % of ANNNNAAN 8-mers in experiment [4].

Take AACCGAAA: the binding signal in experiment [1] was 0.0271 % of ANNNNAAN 8-mers; in experiment [2] it was 0.0293 % of ANNNNAAN 8-mers; in experiment [3] it was 0.0265 % of ANNNNAAN 8-mers; in experiment [4] it was 0.0256 % of ANNNNAAN 8-mers.

In the case of AGATCAAC, the binding signal in experiment [1] was 0.0175 % of ANNNNAAN 8-mers; in experiment [2] it was 0.0207 % of ANNNNAAN 8-mers; in experiment [3], 0.0211 % of ANNNNAAN 8-mers; in experiment [4], 0.0338 % of ANNNNAAN 8-mers.

For ACTTAAAA, the binding signal is 0.0587 % of ANNNNAAN 8-mers in experiment [1], 0.0524 % of ANNNNAAN 8-mers in experiment [2], 0.0464 % of ANNNNAAN 8-mers in experiment [3] and 0.052 % of ANNNNAAN 8-mers in experiment [4].

For AACGCAAT, the binding signal is 0.0347 % of ANNNNAAN 8-mers in experiment [1], 0.0351 % of ANNNNAAN 8-mers in experiment [2], 0.0242 % of ANNNNAAN 8-mers in experiment [3] and 0.0314 % of ANNNNAAN 8-mers in experiment [4].

AGAGTAAG: the binding signal in experiment [1] is 0.0305 % of ANNNNAAN 8-mers; in experiment [2] it was 0.0466 % of ANNNNAAN 8-mers; in experiment [3] it was 0.039 % of ANNNNAAN 8-mers; in experiment [4], 0.0297 % of ANNNNAAN 8-mers.

In the case of ACCGTAAA, the binding signal in experiment [1] was 0.0244 % of ANNNNAAN 8-mers; in experiment [2], 0.0253 % of ANNNNAAN 8-mers; in experiment [3], 0.0226 % of ANNNNAAN 8-mers; in experiment [4] it was 0.0173 % of ANNNNAAN 8-mers.

Take AACCGAAG: the binding signal in experiment [1] was 0.0172 % of ANNNNAAN 8-mers; in experiment [2] it was 0.0201 % of ANNNNAAN 8-mers; in experiment [3], 0.0168 % of ANNNNAAN 8-mers; in experiment [4], 0.014 % of ANNNNAAN 8-mers.

On to ATACAAAG, for which the binding signal in experiment [1] is 0.0984 % of ANNNNAAN 8-mers; in experiment [2], 0.0938 % of ANNNNAAN 8-mers; in experiment [3] it was 0.139 % of ANNNNAAN 8-mers; in experiment [4], 0.09 % of ANNNNAAN 8-mers.

For ACCCGAAT, the binding signal in experiment [1] was 0.0233 % of ANNNNAAN 8-mers; in experiment [2], 0.0386 % of ANNNNAAN 8-mers; in experiment [3], 0.0219 % of ANNNNAAN 8-mers; in experiment [4] it was 0.0248 % of ANNNNAAN 8-mers.

AAGCAAAC: the binding signal in experiment [1] is 0.0606 % of ANNNNAAN 8-mers; in experiment [2] it was 0.0386 % of ANNNNAAN 8-mers; in experiment [3], 0.0878 % of ANNNNAAN 8-mers; in experiment [4], 0.057 % of ANNNNAAN 8-mers.

On to AACAAAAT, for which the binding signal in experiment [1] is 0.119 % of ANNNNAAN 8-mers; in experiment [2], 0.0926 % of ANNNNAAN 8-mers; in experiment [3], 0.14 % of ANNNNAAN 8-mers; in experiment [4], 0.0982 % of ANNNNAAN 8-mers.

For ATAGGAAA, the binding signal in experiment [1] is 0.131 % of ANNNNAAN 8-mers; in experiment [2], 0.112 % of ANNNNAAN 8-mers; in experiment [3], 0.213 % of ANNNNAAN 8-mers; in experiment [4] it was 0.146 % of ANNNNAAN 8-mers.

AGTCGAAG: the binding signal was 0.0305 % of ANNNNAAN 8-mers in experiment [1], 0.0357 % of ANNNNAAN 8-mers in experiment [2], 0.023 % of ANNNNAAN 8-mers in experiment [3] and 0.0347 % of ANNNNAAN 8-mers in experiment [4].

With ACTGAAAT, the binding signal in experiment [1] is 0.0522 % of ANNNNAAN 8-mers; in experiment [2], 0.0639 % of ANNNNAAN 8-mers; in experiment [3] it was 0.0472 % of ANNNNAAN 8-mers; in experiment [4], 0.0495 % of ANNNNAAN 8-mers.

For ATAGCAAG, the binding signal in experiment [1] was 0.032 % of ANNNNAAN 8-mers; in experiment [2] it was 0.0363 % of ANNNNAAN 8-mers; in experiment [3], 0.0394 % of ANNNNAAN 8-mers; in experiment [4], 0.0454 % of ANNNNAAN 8-mers.

(Values after article PMC10812921, “Transcriptional Coactivator BOB1 (OBF1, OCA-B) Modulates the Specificity of DNA Recognition by the POU-Domain Factors OCT1 and OCT2 in a Monomeric Configuration”.)
